# PubChem BioAssay AID504832 (National Center for Advancing Translational Sciences (NCATS), 2011)
# The campaign covered roughly 310,000 compounds. About 18,000 (5.8%) were called active. Roughly 22% stayed inconclusive and do not appear here. The entries come from a sample that favours actives as a whole. Values without a mark were called inactive. The call rests on the fitted dose curve; in most records, active means well fitted inhibition curve with a large enough effect; inconclusive means small, poorly fitted or top-dose-only effect, or another doubt; inactive means no such curve, though single readings can be large or run the other way.
# Assay: Primary qHTS for delayed death inhibitors of the malarial parasite plastid, 48 hour incubation
# Details: P. falciparum luciferase growth in erythrocytes; series mostly up to 28.7 µM; activity change, negative = inhibition: at the top concentration
# Source text: The goal of this screen is to discover new antimalarial compounds that act by inhibiting the development of the apicoplast in the malarial parasite Plasmodium falciparum. The biochemical processes that make this organelle essential for erythrocytic stage parasites are not well understood. However, antibiotics such as azithromycin and tetracycline, which target the apicoplast translational machinery, have a potent antimalarial effect.
# We have developed a cell-based assay that measures parasite growth based on the expression of an integrated copy of a firefly luciferase reporter. To detect small molecules that cause this "delayed death" phenotype, erythrocytes infected with the luciferase-expressing parasites were incubated with compounds for either one or two generations, corresponding to 48 and 96 hours, respectively. Compounds that inhibit parasite growth in the second generation, but not the first, should be enriched in antimalarials that target the apicoplast. Growth inhibition is detected by a decrease in luciferase activity.
# Assay Provider: David Fidock and Eric Ekland, Columbia University
# Keywords: NIH Roadmap, MLPCN, MLI, MLSMR, qHTS, NCGC, qHTS, malaria, luciferase, viability
# Four microliters of culture medium (RPMI 1640 with 0.5% w/v Albumax (GIBCO), 24 mM sodium bicarbonate and 10 ug/mL gentamycin) were dispensed by a Multi-drop Combi into white solid 1536-well plates (Grenier) and 23 nL compound was added by a pin tool. Four microliters of infected erythrocytes (2% hematocrit, 0.1% parasitemia final concentration) in culture medium were dispensed and the plates incubated for 48 hours at 37 C in 5% CO2. Two microliters of luciferase detection reagent was added and luminescence was detected by a ViewLux (PerkinElmer) reader.
# On the % scale 0 is the no-effect control and ±100 the full control effect; potency means the concentration at half of the fitted maximal effect.
Compound,"activity change, negative = inhibition [%]",Potency
COc1ccc(C)cc1NC(=O)CSc1nnc(CC(=O)Nc2ccccc2F)n1C,-53.1,
O=C(c1nnc(-c2ccc(Cl)cc2)o1)C1CCCC1,53.1,
COCCN(C(=O)CCC(=O)Nc1nccs1)C(C(=O)NCCC(C)C)c1ccc(F)cc1 (configuration not stated),-3.76,
O=C(CNc1cccc(S(=O)(=O)N2CCCCC2)c1)Nc1ccccc1F,-12.3,
CCOC(=O)c1c(C)[nH]c(C)c1S(=O)(=O)NCCCc1ccco1,-0.529,
Cc1cc(C(=O)COC(=O)c2cccs2)c(C)n1-c1c(C)n(C)n(-c2ccccc2)c1=O,15.2,
CC1CCCN(CC(O)COCc2ccccc2)C1 (configuration not stated),-5.27,
CCCNC(=O)Nc1ccccc1C(=O)Nc1ccc(OC)cc1,31.3,
Cc1ccc(/C=N/NC(=O)C2=NNC(c3ccccc3)(c3ccccc3)C2)c(O)c1,,4.15 µM (active)
CCOC(=O)c1[nH]c2c(c1-c1ccccc1)C(=O)CC(c1ccc(Cl)cc1)C2 (configuration not stated),22.1,
CC(C)(C)n1nnnc1C(c1ccccc1F)N1CCN(C(=O)c2ccco2)CC1 (configuration not stated),-24.8,
Cc1ccc(NC(=O)Cn2c(C)csc2=O)cc1,12.8,
O=C(C1CC(=O)N(c2ccc(F)cc2)C1)N1CCN(c2ccccc2)CC1 (configuration not stated),38.4,
CCCOc1cccc(C(=O)NCCCNC(=O)c2cccnc2)c1,-2.92,
CC(C)CN(CC(C)C)C(=O)CN1c2cccc3cccc(c23)S1(=O)=O,9.64,
CCOC(=O)c1cnc(-n2nc(C)cc2C)nc1NNc1cc(C)nc(-c2ccccc2)n1,,3.29 µM (active)
COc1ccc(S(=O)(=O)N2CCOCC2)cc1NC(=O)c1ccc(OCC(C)C)c(OC)c1,,9.28 µM (active)
CC(C)C[C@H](NC(=O)C1CC(=O)N(c2ccc3c(c2)OCCO3)C1)C(=O)NC1CCCC1 (some centres not stated),-6.29,
CC(=O)O[C@H]1CC[C@@]2(C)[C@@H](CC[C@@H]3[C@@H]2CC[C@]2(C)[C@@H](C(C)(C)O)C[C@@H]32)C1,-8.46,
O=C(c1ccccc1)N1N=C(c2ccccc2O)CC1c1ccc(Br)cc1 (configuration not stated),,3.7 µM (active)
O=C(O)c1ccccc1CSc1nc2ccccc2s1,46.1,
O=C(NCc1cccnc1)C12CC3CC(CC(C3)C1)C2,-8.11,
COc1ccc(C2Nc3ccccc3C(=O)N2Cc2ccccc2)cc1Cn1nnc2ccccc21 (configuration not stated),,3.7 µM (active)
COc1ccc(C(=O)N2CCN(c3ccc(C(C)=O)cc3F)CC2)cc1S(=O)(=O)NC1CC1,17.8,
COc1ccccc1C(c1nnnn1C(C)(C)C)N1CCN(Cc2ccccc2)CC1 (configuration not stated),,13.1 µM (active)
CCC1C(C#N)=C(SC)NC2=C1C(=O)CC(C)(C)C2 (configuration not stated),-22,

Compound,"activity change, negative = inhibition [%]",Potency
O=S(=O)(c1ccc(-c2ccno2)s1)N1CCCCC1,3.71,
CN(C)S(=O)(=O)c1ccc(N2CCCC2)c(C(=O)Nc2ccc(Br)cc2F)c1,,5.22 µM (active)
CCN1/C(=C/c2ccc3ccc(C)cc3[n+]2CC)Sc2ccccc21,,1.17 µM (active)
Cn1ncc(Br)c1C(=O)NC1CCCC1,104,
CC1CC1C(=O)OCC(=O)Nc1cccc(F)c1 (configuration not stated),-18.9,
CCN(CC)CCn1cnc2c1c(=O)[nH]c(=O)n2Cc1ccccc1,11.6,
CCOC(=O)CCCNC(=O)COC(=O)/C=C/c1ccc2c(c1)OCO2,397,
CC1(C)CC(=O)C(C2=NC(C)(C)Cc3ccccc32)=C(O)C1,-7.07,
Cc1cc(NC(=O)CSC2=NS(=O)(=O)c3cc(Cl)ccc3N2)no1,15.9,
COc1ccc(/C=C/C(=O)OCC(=O)NCc2cccs2)cc1OC,9.68,
COc1cc(C(=O)N2CCN(C3CCC(C)CC3)CC2)cc(OC)c1OC (configuration not stated),-13.2,
O=C(NCCc1ccc(Cl)cc1Cl)c1cc([N+](=O)[O-])c[nH]c1=O,-17.3,
CCCCOc1ccc(-c2ncc(C(=O)OCC)c(N)n2)cc1,158,
CC(C)c1ccc(N2CCN(C(=O)c3ccccc3NC(=O)/C=C(\C(=O)O)c3ccccc3)CC2)cc1,,13.1 µM (active)
CC(CCN1CCN=C1N(C)C)c1ccccc1 (configuration not stated),-8.95,
CN(C)Cc1ccccc1C1(O)c2ccccc2CSc2ccccc21 (configuration not stated),0,
Cn1nnnc1SCC(=O)N1CCN(C(c2ccccc2)c2ccccc2)CC1,,9.28 µM (active)
CCn1c(SCC(=O)NC2CC2)nnc1-c1ccncc1,,inactive
CN(C(=O)c1cccc(OC2CCN(S(=O)(=O)N(C)C)CC2)c1)C1CCOC1 (configuration not stated),-0.341,
N#Cc1ccc(C2N=C(c3ccccc3)NO2)cc1 (configuration not stated),270,
Cc1cc(NC(=O)CCS(=O)(=O)c2ccc(F)cc2)no1,-24.6,
O=C(CCS(=O)(=O)c1ccc2c(c1)NC(=O)CS2)NCc1ccccc1Cl,4.89,
CCc1noc(C)c1C(=O)Oc1ccc(N(C)S(=O)(=O)c2ccc(C)c(C)c2)cc1,5.45,
CCOC(=O)c1cnc(-c2ccccc2)nc1Oc1ccc(C)cc1,,3.29 µM (active)
O=C(Cn1cnc2ccccc21)Nc1ccccc1-c1ccccc1,10.1,
O=C(OCCN1C(=O)c2ccccc2C1=O)Oc1ccccc1,9.7,
